In PubChem BioAssay (NCI):
This is part of a sample that, as a whole, favours compounds with a hit. Of some 83,000 tested, about 20% had one in any assay.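 The test compound was applied at a single concentration to cells in 96-well plates for 48 hours, and percent growth was recorded.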 A number with no mark means an inactive call. The source made the active and inactive calls. How the source made its calls: active means growth percent below 10; inactive means the rest.

Experiments:
Assay in all cases: NCI-60 one-dose screen, 48 h (100 = growth as untreated, 0 = no growth, -100 = all killed)
Conditions in all cases: 10 µM unless noted
[1] = test system: NCI-H23 lung
[2] = test system: NCI-H226 lung
[3] = test system: NCI-H322M lung
[4] = test system: NCI-H460 lung
[5] = test system: HOP-92 NSCLC
[6] = test system: NCI-H522 lung
[7] = test system: A549/ATCC NSCLC
[8] = test system: 786-0 renal
[9] = test system: COLO 205 colon
[10] = test system: DU-145 prostate
[11] = test system: K-562 leukemia
[12] = test system: MALME-3M melanoma
[13] = test system: MDA-MB-231 breast
[14] = test system: RXF 393 renal
[15] = test system: SF-268 CNS
[16] = test system: SF-295 CNS
[17] = test system: SF-539 CNS
[18] = test system: UACC-257 melanoma
[19] = test system: M14 melanoma
[20] = test system: HOP-62 NSCLC

SMILES	growth [1]	growth [2]	growth [3]	growth [4]	growth [5]	growth [6]	growth [7]	growth [8]	growth [9]	growth [10]	growth [11]	growth [12]	growth [13]	growth [14]	growth [15]	growth [16]	growth [17]	growth [18]	growth [19]	growth [20]
COc1ccccc1C(=O)NN1C(=O)/C(=C/C2=Cc3ccccc3OC2)SC1=S	106%	98.9%	99.4%	120%	86.6%	97.9%	103%	104%	119%	112%	101%	99.3%	102%	114%	109%	109%	95.4%	108%	99.3%	–
COc1cc(C2CC(c3cc(OC)c(OC)c(OC)c3)=NN2c2ccccc2)ccc1OCc1ccc(C)cc1 (configuration not stated)	101%	80.2%	102%	–	111%	82.3%	102%	102%	119%	100%	92.8%	95.3%	102%	101%	87.6%	108%	95.7%	101%	97.8%	99.6%
Cn1cc(-c2nnc(N)nc2-c2c[nH]c3ccccc23)c2cccnc21	65.7%	71.1%	69.9%	–	–	21.4%	46%	54.9%	25.9%	76.9%	15.7%	38.2%	48.5%	71.1%	65.9%	32%	49.3%	62.3%	20.8%	48.1%
CCOC(=O)C1=C(N)N(c2ccccc2)C2=C(C(=O)CC(C)(C)C2)C1c1ccc(Cl)cc1Cl (configuration not stated)	34.5%	24.4%	56.8%	–	-0.322% (active)	35.3%	26.9%	34.3%	9.03% (active)	46%	13%	27.9%	–	21.2%	52.1%	23.6%	33.3%	35%	41.3%	50.5%
C=CC(=O)Nc1ccc(C)c(Oc2ccc(Cl)cc2)c1	55.9%	41.7%	48.4%	–	–	3.62% (active)	47.2%	55.1%	55.7%	68.6%	53.2%	73.8%	44.1%	38.5%	57.1%	58%	30.2%	66.6%	72.3%	63%
O=C(COc1ccc(NC(=O)Nc2ccc(Cl)c(Cl)c2)cc1)N=Nc1c(O)[nH]c2ccc(Cl)cc12	-19.5% (active)	-42.8% (active)	-5.99% (active)	14.1%	-30.5% (active)	-55.8% (active)	-39.1% (active)	-52.5% (active)	-54.4% (active)	-31.3% (active)	4.71% (active)	-76.6% (active)	-66.5% (active)	-53% (active)	-12.3% (active)	-61% (active)	-90.2% (active)	-72.2% (active)	-71.2% (active)	–
COC(=O)C[C@](O)(CCCC(C)(C)O)C(=O)O[C@H]1C(OC)=C[C@@]23CCCN2CCc2cc4c(cc2[C@@H]13)OCO4	-53.9% (active)	-21.4% (active)	-3.53% (active)	-3.74% (active)	–	-68.7% (active)	-18.5% (active)	-14.4% (active)	-42.3% (active)	-11.7% (active)	4.68% (active)	-43.8% (active)	-20.4% (active)	-31.8% (active)	-6.53% (active)	-22.8% (active)	-50.8% (active)	-28.2% (active)	-71.4% (active)	–
O=C(/C=C/c1ccc(-c2ccccc2)cc1)c1nc2ccccc2n1Cc1ccc(Br)cc1	24.7%	24.3%	72.4%	16.8%	40.1%	71%	64.7%	39.3%	76.7%	80.5%	36%	44%	–	35.3%	62.9%	21.9%	17.7%	67.4%	74%	–
